Assay results reported in PubChem BioAssay (EPA / NIEHS).
Records with an inconclusive call do not appear. Activity calls are given as the source filed them. How the source made its calls: active means hit-call score of the fitted dose curve at least 0.9, where 1 is the maximum; inconclusive means response in the unintended direction; inactive means score below 0.9.

Molecular target: human Thyroid Receptor Alpha (TRa), THRA (gene 7067) (UniProt P10827)
Assay: NVS_NR_hTRa_Antagonist: NovaScreen (NVS) Nuclear Receptor Binding Assay for human Thyroid Receptor Alpha Antagonism (TRa) (AID 2283362)
Method: NVS_NR_hTRa_Antagonist is a biochemical, single-readout assay that uses extracted gene-proteins in a cell-free assay. Measurements were taken 1 hour after chemical dosing in a 384-well plate.NVS_NR_hTRa_Antagonist is one of one assay component(s) measured or calculated from the NVS_NR_hTRa_Antagonist assay. It is designed to make measurements of enzyme-linked immunosorbent assay, a form of binding reporter, as detected with chemiluminescence signals by AlphaLISA immunoassay technology.Data from the assay component NVS_NR_hTRa_Antagonist was analyzed into 1 assay endpoint. This assay endpoint, NVS_NR_hTRa_Antagonist, was analyzed in the positive analysis fitting direction relative to DMSO as the negative control and baseline of activity. Using a type of binding reporter, loss-of-signal activity can be used to understand changes in the binding as they relate to the gene THRA. Furthermore, this assay endpoint can be referred to as a primary readout, because the performed assay has only produced 1 assay endpoint. To generalize the intended target to other relatable targets, this assay endpoint is annotated to the nuclear receptor intended target family, where the subfamily is non-steroidal.
Binding assays used specific radioligands (tritiated, iodinated) with non-radioactive competitive displacement ligands in agonist or antagonist protocols (as indicated) and various reference compounds and inhibitors to titrate specific binding to receptors and transporters. Most enzyme assays (CYPs, kinases, phosphatases, proteases, HDACs) used recombinant protein and specific substrates (fluorescence mostly, some colorimetric and radioactive) and inhibitors, followed by a biochemical separation of substrate and product. All assays for the biochemical HTS were initially run in duplicate at a single concentration (10 uM for CYP450 assays and 25 uM for all others). […] Each assay was run with positive and negative controls, and concurrent controls on every plate. The follow-up (secondary) screen tested active chemical-pairs in concentration series, as well as a few additional assays not tested in the primary screen, some selected negative inactives, and several cases re-run in the concentration series for confirmatory purposes.

Chain of human Thyroid Receptor Alpha (TRa), THRA (gene 7067) (P10827 whole entry, looked up): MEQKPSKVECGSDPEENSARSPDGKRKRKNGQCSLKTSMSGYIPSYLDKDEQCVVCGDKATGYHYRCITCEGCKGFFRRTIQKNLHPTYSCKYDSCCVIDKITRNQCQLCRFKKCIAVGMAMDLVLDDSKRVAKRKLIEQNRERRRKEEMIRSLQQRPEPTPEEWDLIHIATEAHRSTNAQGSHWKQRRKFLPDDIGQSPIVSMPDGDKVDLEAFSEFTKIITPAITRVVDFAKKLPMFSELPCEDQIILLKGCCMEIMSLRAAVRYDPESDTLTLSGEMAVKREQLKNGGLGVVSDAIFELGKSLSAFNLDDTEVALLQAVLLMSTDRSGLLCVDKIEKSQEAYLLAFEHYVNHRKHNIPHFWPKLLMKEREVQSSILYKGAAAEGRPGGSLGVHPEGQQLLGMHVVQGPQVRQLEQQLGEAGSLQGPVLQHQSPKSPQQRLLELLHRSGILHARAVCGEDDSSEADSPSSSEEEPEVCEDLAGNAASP

outcome, inactive:
CC1(C)C(=O)N(Cl)C(=O)N1Br, OC[C@H]1O[C@@H]2O[C@H]3[C@H](O)[C@@H](O)[C@@H](O[C@H]4[C@H](O)[C@@H](O)[C@@H](O[C@H]5[C@H](O)[C@@H](O)[C@@H](O[C@H]6[C@H](O)[C@@H](O)[C@@H](O[C@H]7[C@H](O)[C@@H](O)[C@@H](O[C@H]8[C@H](O)[C@@H](O)[C@@H](O[C@H]9[C@H](O)[C@@H](O)[C@@H](O[C@H]1[C@H](O)[C@H]2O)O[C@@H]9CO)O[C@@H]8CO)O[C@@H]7CO)O[C@@H]6CO)O[C@@H]5CO)O[C@@H]4CO)O[C@@H]3CO, Oc1ccc2cc(SSc3ccc4cc(O)ccc4c3)ccc2c1, Nc1ccc(N)c2c1C(=O)c1ccccc1C2=O, CC(CN=Cc1ccccc1O)N=Cc1ccccc1O (configuration not stated)

AC50, active:
O=C(Nc1ccc2c(O)c(N=Nc3ccc(N=Nc4ccc(S(=O)(=O)O)cc4)cc3)c(S(=O)(=O)O)cc2c1)c1ccccc1 9.08 µM, Nc1ccc2cc(S(=O)(=O)O)cc(O)c2c1N=Nc1ccccc1C(F)(F)F 20 µM, CCOc1ccc(N=Nc2ccc(C=Cc3ccc(N=Nc4ccc(OCC)cc4)cc3S(=O)(=O)O)c(S(=O)(=O)O)c2)cc1 14.1 µM, [O-]n1ccccc1=S.[O-]n1ccccc1=S.[Zn+2] 1.1 µM, Cc1cc(S(=O)(=O)O)ccc1N=Nc1c(O)ccc2ccccc12 17.6 µM, Cc1ccc(S(=O)(=O)Oc2ccc(N=Nc3ccc(-c4ccc(N=Nc5c(O)ccc6cc(S(=O)(=O)O)cc(S(=O)(=O)O)c56)c(C)c4)cc3C)cc2)cc1 3.09 µM, COc1ccccc1N=Nc1c(S(=O)(=O)O)cc2cc(S(=O)(=O)O)cc(NC(C)=O)c2c1O 8.29 µM
